PKA-R2B act – PKA-R2B complex activation | P22694+P31323 | PKA-R2B holoenzyme dissociation, Cy5-IP20 fluorescence polarization; R2B truncated from residue 108, S112A mutant; 0% DMSO only, 100% 113 µM cGMP | activation, % at 11.4 µM | actives 0.079% (n = 340,000) | AID 504700;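 active = activation above a cutoff set at the mean over all compounds plus 3 SD, cut at about 18% in these data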;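 also: higher means more holoenzyme dissociation and a rise in polarization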
TMEM16A inh – inhibitors of mouse TMEM16A calcium-activated chloride channel; HEK293 TMEM16A/YFP iodide influx fluorescence, ionomycin; normalized B-score (activity score, 25-100; higher = stronger inhibition) at 10 µM; actives 1.2% (n = 310,000); AID 588511;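 active = ratio plate-corrected score three or more library SD toward inhibition, starting fluorescence score within five deviations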;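 also: score derived from kinetic fluorescence span divided by baseline fluorescence per well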
Target sequence (Q8BHY3 whole entry, looked up): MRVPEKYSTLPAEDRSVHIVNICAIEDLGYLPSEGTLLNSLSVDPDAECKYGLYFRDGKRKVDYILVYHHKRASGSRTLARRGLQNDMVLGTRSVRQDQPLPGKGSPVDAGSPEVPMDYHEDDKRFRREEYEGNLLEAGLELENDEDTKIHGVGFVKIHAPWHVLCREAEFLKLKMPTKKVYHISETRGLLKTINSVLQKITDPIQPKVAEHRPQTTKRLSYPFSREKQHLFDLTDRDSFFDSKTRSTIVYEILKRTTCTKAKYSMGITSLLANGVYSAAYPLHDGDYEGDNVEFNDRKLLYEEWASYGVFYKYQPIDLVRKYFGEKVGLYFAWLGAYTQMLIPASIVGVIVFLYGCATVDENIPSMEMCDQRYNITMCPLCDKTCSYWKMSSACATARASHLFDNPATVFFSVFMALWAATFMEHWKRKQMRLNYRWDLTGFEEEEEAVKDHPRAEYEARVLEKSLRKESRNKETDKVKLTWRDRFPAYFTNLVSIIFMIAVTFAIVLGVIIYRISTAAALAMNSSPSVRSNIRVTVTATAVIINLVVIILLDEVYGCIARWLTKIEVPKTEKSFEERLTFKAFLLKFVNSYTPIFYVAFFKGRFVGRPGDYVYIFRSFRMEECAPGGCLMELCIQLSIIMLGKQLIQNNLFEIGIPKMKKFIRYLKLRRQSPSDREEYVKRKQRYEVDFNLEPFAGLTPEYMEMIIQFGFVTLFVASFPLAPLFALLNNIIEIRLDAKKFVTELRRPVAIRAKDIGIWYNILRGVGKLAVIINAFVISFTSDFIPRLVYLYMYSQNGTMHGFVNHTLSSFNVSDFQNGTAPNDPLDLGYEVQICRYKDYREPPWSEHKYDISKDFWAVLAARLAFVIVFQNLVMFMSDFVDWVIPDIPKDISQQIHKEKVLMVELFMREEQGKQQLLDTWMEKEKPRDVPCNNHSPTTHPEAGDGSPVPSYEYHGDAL
CHT inh – inhibits the human high affinity choline transporter. B-score at 10 µM. AID 488975. CHT-expressing cells, membrane potential dye, choline response; stronger effect = lower value. Q9GZV3. actives 0.86% (n = 310,000);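 active = B-score over 3 SD under the library average, and starting fluorescence ratio not unusually high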;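 also: choline stimulus applied at its EC90 after an EC20 pre-addition; B-score computed on integrated fluorescence ratio after choline addition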
ANO1 activ – activators or potentiators of mouse TMEM16A chloride channel. Q8BHY3. B-score at 10 µM. actives 0.3% (n = 340,000). HEK293 TMEM16A/YFP-H148Q/I152L, iodide quench fluorescence; stronger effect = lower value;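 active = fluorescence-ratio B-score plate-corrected deviation score at least 3 library SD below zero, with starting fluorescence score within 5 deviations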;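 also: channel opened by trigger with iodide after compound preincubation; score built on the fluorescence ratio of max minus min over baseline; more negative score means more quench and so TMEM16A activation or potentiation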
CHT allo act – human CHT allosteric activation | CHT-expressing cells, membrane potential dye, choline EC20; stronger effect = higher value; LV-AA mutant CHT in HEK293 cells | B-score at 10 µM | actives 0.49% (n = 310,000) | AID 488977;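 active = initial fluorescence not abnormally high and integrated response B-score, plate-corrected, over 3 SD above library mean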
PKA-R1A activ – activates the PKA-R1A holoenzyme complex. P00514+P68181. PKA-R1A dissociation, Cy5-IP20 fluorescence polarization; scaled: DMSO 0%, 113 µM cGMP 100%. activation, % at 11.4 µM. actives 0.083% (n = 340,000). AID 504707;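 active = percent activation above the mean of all tested compounds plus 3 SD, cut at about 19% in these data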;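 also: higher means more PKAc released from R1A so a rise in polarization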
* marks the source's active call; other numbers are inactive results; i = inactive; . = no result shown. In the library only some 2.5% were active in any assay of this set; here they are far more common.

SMILES	PKA-R2B act	TMEM16A inh	CHT inh	ANO1 activ	CHT allo act	PKA-R1A activ
C/C(CS(=O)(=O)c1ccc(Cl)cc1)=N/NC(N)=S	-6	i	i	i	i	1
Cc1ccc(Cn2nc(C)c(NC(=O)CSc3nc4c(c(C(F)(F)F)n3)CCc3ccccc3-4)c2C)cc1	11	i	i	i	i	6
COc1ccc(CCNC(=O)CSc2nc3c(sc(=S)n3-c3ccccc3)c(=O)[nH]2)cc1OC	-10	.	.	.	.	-3
COc1cccc(CN(C)C(=O)CSCC(=O)Nc2cc(C)on2)c1OC	-14	i	i	i	i	-12
COc1ccccc1CNC(=O)c1cc(C)nc2ccccc12	-9	i	i	i	i	-9
Cc1nc(N2CCN(C(=O)COc3ccccc3)CC2)c2c(C)c(C)sc2n1	3	100*	-7.5*	i	i	2
O=C(COc1ccccc1)NNC(=S)NC(=O)c1ccc(Cl)cc1Cl	.	25*	i	.	i	.
CCOc1ccc(NC(=O)CN(C)C(=O)CC(NC(=O)c2ccccc2)c2ccccc2)cc1OCC (centres undefined)	-4	i	i	-4.9*	i	-10
O=C(CCNC(=O)c1ccccc1Cl)Nc1ccc2c(c1)OCO2	-12	i	i	i	i	-7
Cc1cc(C)cc(NC(=O)CSc2nc(=O)n3cc(C)ccc3n2)c1	-8	i	i	i	i	-3
Cc1cccc(N2CCN(C(=O)c3ccc4c(c3)OCCO4)CC2C)c1 (centres undefined)	8	i	i	i	i	-4
COCc1cc(=O)n2[nH]cc(-c3ccccc3)c2n1	-16	i	i	i	i	-5
Cc1nc(SCC(=O)N(C)Cc2ccco2)c2c(C)c(C)sc2n1	-15	i	i	i	i	-10
Cc1cccc(S(=O)(=O)NNC(=O)Cc2cccn2C)c1	-7	25*	i	i	i	0
CCOC(=O)[C@H]1[C@H]2COc3ccc(Cl)cc3[C@@H]2N2C(=O)c3ccc(F)cc3NC(=O)[C@@]12C	-6	i	i	-13*	i	-4
CC(=NNC(=O)CCC(=O)Nc1ccccc1Cl)c1ccco1	-7	.	.	i	.	-6
CCN(Cc1ccccc1)c1c(C(=O)O)cnc2c1cnn2C	.	i	i	-4.8*	i	.
Cc1ccc(C)c(Cn2c3ccccc3c3cnn(CC(=O)NCc4ccccn4)c(=O)c32)c1	-5	i	i	-7.2*	i	-4
CN(C)C(CNC(=O)C1CCN(S(=O)(=O)c2cccc(Cl)c2Cl)CC1)c1ccccc1 (centres undefined)	1	i	i	i	i	-18
O=C(CCCc1nc2ccccc2s1)NCc1ccccc1	-6	i	i	i	i	0
Cc1cccc(CCN2C(Nc3ccccc3)=NC[C@@H]2CC(C)C)c1	-4	i	i	-6.1*	i	-1
CCCCc1ccc(NC(=S)Nc2ccc(Cl)c(S(=O)(=O)N(C)C)c2)cc1	-3	100*	i	i	i	-3
Cc1ccc(NC(=O)c2ccc(C)cc2)cc1	6	i	i	i	i	8
C=CCn1c(SCc2ccc(C(=O)Nc3nccs3)cc2)nnc1-c1ccc(C)c(Cl)c1	-14	25*	i	i	i	-9
O=[N+]([O-])c1cccc(NC(=S)NCCc2ccccc2)c1	-1	100*	i	i	i	5
SMILES	PKA-R2B act	TMEM16A inh	CHT inh	ANO1 activ	CHT allo act	PKA-R1A activ
CCCCn1c(N)c(N(CCOC)C(=O)c2cc(S(=O)(=O)N3CCOCC3)ccc2Cl)c(=O)[nH]c1=O	-11	.	.	i	.	-5
COc1ccc(Br)cc1CN1CCSCC1	-4	i	i	i	i	-9
CCc1ccc(NC(=O)Cn2cnc3c(=O)n(C)c(=O)n(C)c32)cc1	8	i	i	i	i	-2
C/C(=N\Nc1ncc(Cl)cc1Cl)c1ccccn1	-4	.	.	-7.8*	.	11
CCCCCCSc1ccc([C@H]2N[C@@](C)(C(=O)OC)[C@H]3C(=O)N(C)C(=O)[C@@H]23)cc1	-15	100*	i	i	i	-22
CCOc1ccc(NC(=O)COC(=O)c2ncc(Cl)c(Cl)c2Cl)cc1	-6	i	i	i	i	-8
O=C(c1ccc(Oc2ccc([N+](=O)[O-])cc2)cc1)N1CCCCCC1	0	25*	i	i	i	5
O=C(COC(=O)c1cccnc1Cl)Nc1cc(S(=O)(=O)N2CCCCCC2)ccc1Cl	-16	.	.	i	.	3
O=C(CSc1ccccc1Cl)N1CCC(c2nc3ccccc3s2)CC1	0	100*	i	i	i	-8
C=CCN1C=CC(=CC=C(C#N)C#N)C=C1	-10	i	i	-7.7*	i	3
COC(=O)[C@@]12CCCCN1[C@H](c1ccc(SC3CCCCC3)cc1)[C@@H]1C(=O)N(C)C(=O)[C@@H]12	6	i	i	-7.9*	i	15
O=C(CN(Cc1ccccc1)S(=O)(=O)c1ccccc1)N/N=C/c1ccccc1C(=O)O	3	i	i	i	i	-5
O=C(Nc1ccc(Cl)c([N+](=O)[O-])c1)C(Sc1ccccc1)c1ccccc1 (centres undefined)	-12	100*	i	i	i	-4
Cc1c(C(C)C)c(=O)n(-c2ccc(S(=O)(=O)NCc3ccccc3)cc2)n1C	5	25*	i	i	i	-6
CC(=O)n1cc(-c2ccncc2)c2ccccc21	0	i	i	i	6.5*	7
O=C(O)c1ccc(N=NNc2cccc([N+](=O)[O-])c2)cc1	-1	i	i	i	i	-6
COc1ccc2[nH]c3c(N4CCC(O)(c5cccc(C(F)(F)F)c5)CC4)ncnc3c2c1	-10	100*	i	i	i	-4
Cc1c(C2(O)CCCCC2)[nH]c2cc(C(F)(F)F)ccc12	-2	.	.	i	.	-9
CC(C)(C)C(=O)N/C(N)=N/c1nc2ccccc2o1	-3	i	i	i	i	-6
